Screening results (PubChem BioAssay)
ALR H2O2 inh – human ALR oxidase inhibition via reduced H2O2. P55789. hit rate 3.8% among 290,000. inhibition, % (test concentration not listed). purified ALR, DTT oxidation, H2O2 HRP-luminol luminescence;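 active = mean replicate inhibition above about 79%, with every replicate also reaching it, limit read from the data; inconclusive = only one of the two criteria met; inactive = mean below limit and not every replicate reaching it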
SUMO Mot1 rescue – blocks SUMOylation pathway, rescuing yeast Mot1-301 growth | S. cerevisiae Mot1-301 growth rescue, ATP luminescence, 38.5C; percent above DMSO median, 100 means doubled | growth rescue, % at 18.8 µM | hit rate 1% among 320,000;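 active = every valid replicate shows activation above 250% relative to neutral control wells; inactive = the rest, any valid replicate at or below 250%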
Efflux pump mplx – antifungal efflux pump inhibition, Nile Red retention | S. cerevisiae Candida pump triplex | inhibition, % at 10 µM | hit rate 0.44% among 330,000;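 active = plate passing quality check with inhibition over a set limit, or well fluorescence over plate mean plus 4 SD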;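 also: Nile Red retained in pooled yeast measured as flow cytometry median fluorescence; higher means more Nile Red kept so more efflux inhibition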
AHR act – activates the human aryl hydrocarbon receptor; P35869; hit rate 2.5% among 320,000; AHR-responsive luciferase reporter cells, luminescence; activation, % at 5 µM; AID 2796; in the data active = activation above about 47%
Bfl-1 A1 inh – inhibitors of the anti-apoptotic protein A1, read as caspase activation; hit rate 0.066% among 330,000; MEF A1-2A-BIM cells, Caspase-Glo 3/7 luminescence, 3 h; percent of clofoctol response, vehicle zero; caspase activation, % (concentration not given with the values);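 active = over half of replicate activation scores above 10%, or exactly half above 10 with the replicate mean above 10; inconclusive = replicate mean below 10 yet half the replicates above 10; inactive = over half of replicates below 10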
VLA-4 inh – inhibition in a human VLA-4 binding assay | AID 2557 | inhibition, % (about 7 µM as worked out from the volumes in the protocol) | VLA-4 expressing cells, ligand binding flow cytometry | hit rate 0.2% among 330,000 | P13612; in the data active = inhibition above about 50%
Large screens that a line does not name were inactive. Hits are enriched below; roughly 7.2% of the tested compounds scored in any of these assays.

Cc1ccc(S(=O)(=O)N2[C@@H](c3ccc(F)cc3)C(C(=O)O)=CC[C@H]2c2ccc3c(c2)OCO3)cc1	none
Cc1ccsc1-c1nc(CSCC(=O)N2CCN(c3ccccc3)CC2)c(C)o1	ALR H2O2 inh 89.2 (no result: Bfl-1 A1 inh)
COc1cc(/C=N\NC(=O)C2CC3C=CC2C3)ccc1O (centres undefined)	ALR H2O2 inh 100
Cc1cccn2c(=O)c(C=NCc3ccco3)c(Nc3ccc(SC(F)F)cc3)nc12	AHR act 49
CCCCn1c(SCC(=O)NCc2ccco2)nc2c(sc3ccccc32)c1=O	none
NNC(=O)c1cc(-c2ccccc2)sc1N	ALR H2O2 inh 97, AHR act 56
O=C(N/N=C/c1ccc2c(c1)OCO2)c1cccs1	AHR act 96.8
Brc1ccc(N=Cc2ccccn2)cc1	AHR act 55 (no result: ALR H2O2 inh)
CCn1c(CNc2ccc(C(=O)O)cc2)nc2ccccc21	none
COc1ccc(N(C)S(=O)(=O)c2cccc(C(=O)NC3=NCCS3)c2)cc1	none
O=C(Nc1ccccc1)c1cccc(N2C(=O)CCC2=O)c1	none
COc1ccc(Nc2ccccc2NC(=O)c2ccccc2Br)cc1	ALR H2O2 inh 82.3
CC(NC(=O)c1ccccc1)c1nnc(SCC(=O)Nc2nnc(C3CC3)s2)n1C (centres undefined)	none (no result: ALR H2O2 inh)
O=C(Nn1cnnc1)c1cc(-c2ccccn2)nc2ccccc12	none (no result: SUMO Mot1 rescue)
O=C(COc1coc(CN2CCN(c3ccc(F)cc3)CC2)cc1=O)NC1CCCC1	SUMO Mot1 rescue 297
O=C(COC(=O)CCCSc1nc2ccccc2[nH]1)Nc1ccc(Cl)cc1	none
O=C(CCC(=O)N1CCN(c2ccc(O)cc2)CC1)c1cccs1	ALR H2O2 inh 99.1
CCOc1ccc(NC(=O)c2ccc(NC(=O)c3ccc(CN4CCOCC4)cc3)cc2)cc1	none
Cc1ccc(-c2cn3c(n2)SCC3)cc1	ALR H2O2 inh 98.5
Oc1ccc(Cl)cc1C1=NCCNC(C(F)(F)C(F)F)=C1	ALR H2O2 inh 99
CC(C)CC(=O)Nc1nc2ccc(S(C)(=O)=O)cc2s1	none
COc1ccc(NC(=O)c2ccc(N3CCOCC3)nc2)cc1	none
O=C(Nc1nc2c(F)cc(F)cc2s1)C1CC1	AHR act 55.2, Bfl-1 A1 inh inconclusive
Cc1n[nH]c(C)c1CCC(=O)N/N=C/C=C/c1ccccc1	none
COc1ccc(N(CC(=O)O)S(=O)(=O)c2c(C)n[nH]c2C)cc1	none
COc1ccccc1C(=O)NNC(=S)NC(=O)c1sc2ccccc2c1Cl	AHR act 47.6
CC(C)c1ccc2c(c1)[C@H]1OCC[C@H]1[C@@H](c1cccs1)N2	AHR act 70.3
CC(C)c1ccc(Oc2cccc(C(=O)/C(C#N)=C/N(C)C)c2)cc1	ALR H2O2 inh 98.0
N#Cc1nccnc1S(=O)(=O)c1cccs1	SUMO Mot1 rescue 361.3
CSc1nnc(N2C(=O)C(O)=C(C(=O)c3ccco3)C2c2ccc(F)cc2)s1 (centres undefined)	none
N#C/C(=C/c1cccc([N+](=O)[O-])c1)C(=O)Nc1ccccc1O	ALR H2O2 inh 96
O=C(NCC(c1cccnc1)N1CCN(c2ccccc2)CC1)c1ccco1 (centres undefined)	ALR H2O2 inh 99.0
CCOc1ncccc1C(=O)OCC(=O)Nc1nnc(-c2ccccc2)o1	none
CCCC1C(C(=O)OCC)=C(C)NC(C)=C1C(=O)OCC	ALR H2O2 inh 98.9, AHR act 56.8
C=CCc1ccc(O)c(-c2ccc(O)c(CC=C)c2)c1	ALR H2O2 inh 98
Cc1ccc(S(=O)(=O)N=C2SCCCS2)cc1	none
S=C(NCCCN1CCOCC1)Nc1ccc(-c2nc3ccccc3[nH]2)cc1	ALR H2O2 inh 98.0
CC(C)(C)NC(=O)CN(Cc1ccc2c(c1)OCO2)C(=O)CNC(=O)c1cccs1	none
COc1cc(/C=N/NC(=O)c2ccccc2O)ccc1OC(=O)CC1SC(=O)NC1=O (centres undefined)	ALR H2O2 inh 88
COc1cccc(-c2noc(CCC(=O)NC3CCCC3)n2)c1	none (no result: AHR act)
Cc1ccc(OCCCn2ccnc2)c([N+](=O)[O-])c1	none
COc1cccc(N2CCN(C(=O)CCSCc3ccccc3F)CC2)c1	ALR H2O2 inh 97
COc1ccc(OC)c(Nc2nc(NCCCN(C)C)nc(N)c2[N+](=O)[O-])c1	none
CCOc1ccc(C(=O)Nc2c(C(=O)N3CCC(N4CCCCC4)CC3)oc3ccccc23)cc1	none
N/C(Cc1nc(-c2ccc(Br)cc2)cs1)=N\O	AHR act 53.7
NS(=O)(=O)c1ccc(CCNC(=O)CCc2nc3ccccc3s2)cc1	none
C[C@H](O)CC1=C[C@H](O)[C@@H](C)OC1=O	none
CCOc1ccc(C(=O)c2ccc(OCC)c(N)c2)cc1N	AHR act 60
COC(=O)c1ccc2c(c1)C(C)(C)C(/C=C/c1ccccc1O)=[N+]2C	ALR H2O2 inh 87.2, Bfl-1 A1 inh inconclusive
O=C(NCCCn1ccnc1)/C(=C\c1ccccc1Cl)NC(=O)c1ccccc1	none
COc1cc(-c2nc3ccccn3c2/N=C/c2cccc(F)c2)ccc1O	ALR H2O2 inh 78
CCOC(=O)c1cn(-c2c(C)n(C)n(-c3ccccc3)c2=O)c2c(F)c(F)c(F)cc2c1=O	none
CN(C)S(=O)(=O)c1ccc(Cl)c(C(=O)NCCNC(=O)c2cc(S(=O)(=O)N(C)C)ccc2Cl)c1	none
CCOC(=O)N1CCN(CC(=O)Nc2c(C(=O)OC)[nH]c3ccc(Cl)cc23)CC1	none
Cc1ccc(C(=O)c2c3ccccc3[n+]([O-])n2CCC(N)=O)cc1	none
Cc1oc(C(C)(C)C)cc1C(=O)Nc1ccc(N2CCOCC2)cc1	none
Cc1ccc(CN2CCSc3sccc3C2=O)cc1	none
O=C(Nc1nc2c(Cl)c(Cl)ccc2s1)C1CC1	AHR act 48.4
CCN(CC)C(=O)[C@H]1C[C@H](CC(=O)NCc2ccc(OC)c(OC)c2)C(=O)N2CCc3c([nH]c4ccc(Cl)cc34)[C@]12C	none (no result: ALR H2O2 inh, SUMO Mot1 rescue, AHR act, Bfl-1 A1 inh, VLA-4 inh)
CCCN(CCC)CCNC(=O)CS(=O)Cc1nc(-c2ccc(C)cc2)oc1C (centres undefined)	ALR H2O2 inh 98.3
O=[N+]([O-])c1cc([N+](=O)[O-])c(Oc2c(F)cccc2F)cc1NN1CCCCC1	none (no result: ALR H2O2 inh)
Nc1nc(/C=C/c2cccnc2)nc(-c2ccccc2O)n1	ALR H2O2 inh 94
CC(=O)Nc1ccc(NS(=O)(=O)c2ccccc2)cc1	none (no result: SUMO Mot1 rescue)
CC(C)C(NC(=O)c1ccco1)C(=O)NCc1ccc(C(=O)O)cc1 (centres undefined)	none
CCCc1cc(=O)[nH]c(N/N=C/C=C\c2ccccc2)n1	none
